Data on seven molecules can be found in PubChem BioAssay (EPA / NIEHS).

Activity calls are given as the source filed them. How the source made its calls: active means hit-call score of the fitted dose curve at least 0.9, where 1 is the maximum; inactive means score below 0.9.

The nature of assay [1]: APR_HepG2_CellCycleArrest_24hr: Apredica 24-hour HepG2 Assay for Cell Cycle Arrest (AID 2282905).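 Further: cell cycle arrest scored as ratio of 2N to 4N nuclear DNA content.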 The conditions noted are these: imaging, actives raise or lower the signal. The method, boiled down:
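Cell cycle arrest is scored from nuclear DNA content measured by high-content imaging of Hoechst 33342-stained HepG2 cells following 24-hour treatment at ten concentrations up to 200 uM, with DMSO as baseline.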

Assay [2] is described as follows: APR_HepG2_NuclearSize_24hr: Apredica 24-hour HepG2 Assay for Nuclear Size (AID 2282907). The conditions noted are these: high-content imaging, actives raise or lower the signal. In outline:
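Compounds in DMSO (final 0.5%) were added to human HepG2 hepatoma cells at ten concentrations up to 200 uM for 24 hr. Fixed nuclei were stained with Hoechst 33342, and nuclear diameter was quantified from automated images.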

Assay [3] can be described thus: APR_HepG2_CellLoss_24hr: Apredica 24-hour HepG2 Assay for Cell Loss (AID 2282908). The conditions noted are these: high-content imaging. In outline:
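Cell number is quantified by fluorescence imaging of Hoechst 33342-stained nuclei following dosing at 0.39–200 uM in 0.5% DMSO. Curves are fitted in both directions from the DMSO baseline.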

Assay [4] in a line: APR_HepG2_MicrotubuleCSK_24hr: Apredica 24-hour HepG2 Assay for Microtubule CSK Stabilty (AID 2282909). The conditions noted are these: HepG2 microtubule cytoskeleton imaging, actives raise or lower the signal. In outline: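 Steps: dose HepG2 for 24 h (0.39–200 uM, 0.5% DMSO); fix 30 min in 3.7% formaldehyde at room temperature; permeabilize; stain alpha-tubulin 60 min; image microtubule cytoskeleton at 20x. Signal change fitted in both directions relative to DMSO.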

A short description of assay [5]: APR_HepG2_MitoticArrest_24hr: Apredica 24-hour HepG2 Assay for Mitotic Arrest (AID 2282910). The conditions noted are these: high-content imaging, actives raise or lower the signal. The method, boiled down: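 HepG2 human liver cells were exposed to compounds at 0.39–200 uM (10 concentrations, duplicate) in 0.5% v/v DMSO for 24 hr, then fixed and immunostained for phospho-histone H3 with Hoechst 33342. Mitotic arrest came from HCS fluorescent imaging, fitted bidirectionally against DMSO.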

Assay [6] can be described thus: APR_HepG2_MitoMembPot_24hr: Apredica 24-hour HepG2 Assay for Mitochondrial Membrane Potential (AID 2282911). The conditions noted are these: imaging, actives raise or lower the signal. The method, boiled down: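 Human hepatoma HepG2 cultures received ten compound concentrations up to 200 uM for 24 hr. Membrane-potential dye signal, captured by automated fluorescence microscopy, was scored for gain or loss against DMSO controls.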

Assay [7] can be described thus: APR_HepG2_MitoMass_24hr: Apredica 24-hour HepG2 Assay for Mitochondrial Mass (AID 2282912). The conditions noted are these: high-content imaging, actives raise or lower the signal. In outline: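 The liver line HepG2 was dosed in duplicate across a 0.39–200 uM series, with final DMSO held at 0.5% v/v, and harvested at 24 hr. High-content imaging measured mitochondrial dye staining.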

Assay [8] is described as follows: APR_HepG2_p53Act_24hr: Apredica 24-hour HepG2 Assay for p53 Activation (AID 2282913).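 Further: p53 protein immunofluorescence averaged per cell in HepG2 with Hoechst nuclei.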 The conditions noted are these: high-content imaging, actives raise or lower the signal. In outline:
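Automated fluorescence imaging quantifies p53 immunostaining in HepG2 cells after a 24 hr exposure (0.39–200 uM, duplicate, 0.5% DMSO). Nuclei are located by Hoechst 33342 staining.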

A short description of assay [9]: APR_HepG2_CellCycleArrest_72hr: Apredica 72-hour HepG2 Assay for Cell Cycle Arrest (AID 2282914). The conditions noted are these: high-content imaging, actives raise or lower the signal. The method, boiled down:
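Cell cycle arrest in HepG2 was scored from nuclear DNA content after 72 hr compound treatment (0.39–200 uM). Activity, either gain or loss, was fitted against the DMSO baseline.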

A short description of assay [10]: APR_HepG2_P-H2AX_72hr: Apredica 72-hour HepG2 Assay for H2AX Phosphorylation (AID 2282916).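 Further: phospho-histone H2A.x immunostain intensity per cell marking DNA damage.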 The conditions noted are these: imaging, actives raise or lower the signal. The method, boiled down: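 Following 72 hr treatment with 0.39–200 uM compound, HepG2 cells were formaldehyde-fixed, permeabilized and stained for phospho-H2A.x; signal was measured by high-content imaging and fitted bidirectionally against DMSO controls.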

Assay [11] is described as follows: APR_HepG2_MitoMembPot_72hr: Apredica 72-hour HepG2 Assay for Mitochondrial Membrane Potential (AID 2282917). The conditions noted are these: imaging, actives raise or lower the signal. The method, boiled down:
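HepG2 cells exposed 72 h to compounds at 0.39–200 uM (0.5% v/v DMSO, duplicates); MitoTracker Red CMXRos 250 nM loaded 30 min before 3.7% formaldehyde fixation, imaged by HCS fluorescence. Bidirectional fit versus DMSO.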

Assay [12] can be described thus: APR_HepG2_MicrotubuleCSK_72hr: Apredica 72-hour HepG2 Assay for Microtubule CSK Stabilty (AID 2282919). The conditions noted are these: HepG2 microtubule cytoskeleton, high-content imaging, actives raise or lower the signal. The method, boiled down:
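HepG2 human liver cells were dosed for 72 h at ten concentrations from 0.39 to 200 uM in duplicate (0.5% v/v DMSO final). Fixed, permeabilized cells were immunostained for alpha-tubulin (Cy5) with a Hoechst counterstain and imaged at 20x.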

A short description of assay [13]: APR_HepG2_P-H2AX_24hr: Apredica 24-hour HepG2 Assay for H2AX Phosphorylation (AID 2282920). The conditions noted are these: high-content imaging, actives raise or lower the signal. In outline:
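Signal comes from a FITC-labeled secondary detecting phospho-histone H2A.x in fixed HepG2 cells, quantified by automated imaging at 20x. Dosing ran 24 hr across 0.39–200 uM with 0.5% v/v DMSO.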

A short description of assay [14]: APR_HepG2_StressKinase_72hr: Apredica 72-hour HepG2 Assay for Stress Kinase (AID 2282921). The conditions noted are these: HepG2 stress kinase (phospho-c-Jun) imaging, actives raise or lower the signal. The method, boiled down: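 Fluorescence intensity of Cy3-tagged anti-phospho-c-Jun antibody, quantified per cell from Hoechst-defined nuclei across six images per well, served as the read-out following 72 h exposure (0.39–200 uM, 0.5% v/v DMSO).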

The nature of assay [15]: APR_HepG2_StressKinase_24hr: Apredica 24-hour HepG2 Assay for Stress Kinase (AID 2282922). The conditions noted are these: HepG2 stress kinase (phospho-c-Jun) imaging, actives raise or lower the signal. In outline: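 HepG2 cells exposed 24 hr to compound at 0.39–200 uM (10 concentrations, duplicate), 0.5% v/v DMSO final. Fixed in 3.7% formaldehyde, permeabilized with Triton X-100, immunolabeled for phospho-c-Jun with Hoechst 33342; HCS fluorescence imaging, bidirectional fit versus DMSO.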

The nature of assay [16]: APR_HepG2_p53Act_72hr: Apredica 72-hour HepG2 Assay for p53 Activation (AID 2282923).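 Further: average cellular p53 protein immunofluorescence intensity in HepG2 cells.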 The conditions noted are these: high-content imaging, actives raise or lower the signal. The method, boiled down: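 HepG2 monolayers receive test compounds in duplicate at ten concentrations (0.39 through 200 uM) for 72 hr. They are then formaldehyde-fixed, antibody-labelled for p53, Hoechst-stained and imaged, with activity fitted bidirectionally versus DMSO.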

Assay [17] is described as follows: APR_HepG2_MitoMass_72hr: Apredica 72-hour HepG2 Assay for Mitochondrial Mass (AID 2282924).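 Further: MitoTracker Red CMXRos stain intensity per cell imaged as mitochondrial mass.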 The conditions noted are these: high-content imaging, actives raise or lower the signal. In outline:
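HepG2 cells were exposed for 72 hr to compounds at 0.39–200 uM (ten concentrations, duplicate, 0.5% v/v DMSO final). Live cells were stained with 250 nM MitoTracker Red CMXRos for 30 min, then fixed in 3.7% formaldehyde and imaged by HCS fluorescence.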

A short description of assay [18]: APR_HepG2_CellLoss_72hr: Apredica 72-hour HepG2 Assay for Cell Loss (AID 2282915). The conditions noted are these: high-content imaging. In outline: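 HepG2 cells were exposed for 72 hr to compounds at 0.39–200 uM (ten concentrations, duplicate) in 0.5% v/v final DMSO. Nuclei were stained with Hoechst 33342 after 3.7% formaldehyde fixation, imaged at 20x, and counted; fits bidirectional versus DMSO.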

Assay [19] can be described thus: APR_HepG2_MitoticArrest_72hr: Apredica 72-hour HepG2 Assay for Mitotic Arrest (AID 2282918). The conditions noted are these: high-content imaging, actives raise or lower the signal. The method, boiled down:
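Mitotic arrest in HepG2 is scored from phospho-histone H3 staining after 72 hr dosing across 0.39–200 uM, with DMSO at 0.5% v/v. Nuclei are identified by Hoechst 33342 and fluorescence intensity is quantified per cell.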

Assay [20] in a line: APR_HepG2_NuclearSize_72hr: Apredica 72-hour HepG2 Assay for Nuclear Size (AID 2282925). The conditions noted are these: high-content imaging, actives raise or lower the signal. The method, boiled down: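 HepG2 cells were exposed to compounds at ten concentrations from 0.39 to 200 uM (duplicate, 0.5% DMSO final) for 72 hr. After fixation in 3.7% formaldehyde, nuclei were stained with Hoechst 33342 (2 ug/mL) and imaged at 20x.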

In general, AC50 refers to the concentration giving half of the maximal activity seen.

`Cc1ccc(O)cc1`: the molecule was classed as inactive in assay [1], in [2], in assay [3], in [4], in assay [5] and in assay [6]. Also, the molecule was classed as inactive in [7], in assay [8], in assay [9], in assay [10], in assay [11] and in [12]. Moreover, the result in assay [13], in [14], in assay [15], in assay [16] and in assay [17] was inactive.
With `COc1ccc(/C=C/S(=O)(=O)NC(=O)c2ccc(C)cc2Cl)cc1`, the AC50 in assay [1] was 102 µM (active); in assay [6], 14.7 µM (active); in assay [18], 57.3 µM (active); in assay [10], 100 µM (active); in assay [11], 12.8 µM (active); in assay [19] it was 102 µM (active). For the same molecule, the AC50 was 106 µM (active) in assay [13] and 113 µM (active) in assay [16]. Moreover, the result in [2], in [3], in assay [4], in assay [7], in assay [8] and in assay [9] was inactive. Moreover, the result in [12], in assay [14], in assay [15], in assay [17] and in assay [20] was inactive.
As for `CC1=CC(=O)CC(C)(C)C1`, the molecule was classed as inactive in assay [1], in [2], in assay [3], in assay [4], in assay [5] and in assay [6]. Besides, the molecule was called inactive in [7], in assay [8], in [9], in assay [10], in assay [19] and in assay [12]. In addition, the molecule was called inactive in [13], in assay [14], in assay [15], in [16], in assay [17] and in [20].
Take `CC(C)CCCCCCOC(=O)c1ccc(C(=O)OCCCCCCC(C)C)c(C(=O)OCCCCCCC(C)C)c1`: the result in assay [1], in assay [2], in assay [3], in assay [4], in [5] and in assay [6] was inactive. The molecule was classed as inactive in assay [7], in assay [8], in [9], in [10], in assay [11] and in assay [12]. Further, the molecule was classed as inactive in assay [13], in assay [14], in [15], in assay [16], in assay [17] and in assay [20].
As to `C=CC(=C)CCC=C(C)C`, the result in assay [1], in assay [2], in [3], in assay [4], in [6] and in [7] was inactive. The outcome in assay [8], in assay [9], in [18], in [10], in [11] and in assay [12] was inactive. For the same molecule, the call in assay [13], in [14], in [15], in assay [16] and in assay [17] was inactive.
Take `O=C(O)c1cccc(Oc2ccccc2)c1`: the molecule was called inactive in assay [1], in assay [2], in assay [3], in [4], in [5] and in [6]. The result in [7], in assay [8], in assay [9], in assay [10], in assay [11] and in assay [12] was inactive. Moreover, the result in assay [13], in [14], in assay [15], in assay [16] and in assay [17] was inactive.
In the case of `CC(=O)OCCC(C)C`, the call in [1], in assay [2], in assay [3], in assay [4], in assay [6] and in assay [7] was inactive. In addition, the molecule was classed as inactive in [8], in assay [9], in [18], in assay [10], in [11] and in assay [12]. Besides, the outcome in assay [13], in [14], in assay [15], in [16] and in [17] was inactive.
